These results are taken from PubChem BioAssay (Tox21).

SMILES strings stand for the structures. Where “and” joins values, the source holds several entries; their conditions need not be identical. Identical values can stand only once. Results filed as inconclusive are left out. Entries that show only a call come without a potency. Values without a mark were called inactive. Calls of active or inactive are those of the source. The call rests on the fitted dose curve; in most records, active means well fitted cell-killing curve with a large enough effect in the repeat runs; inconclusive means weak or mixed curves, or effect the other way; inactive means flat fitted curve, though single readings scatter.

A short description of test [1]: cAMP Responsive Elements (CRE) small molecule antagonists, cell-based qHTS assay: qHTS cell viability counter screen (AID 2060913). Further: nearly all actives have a fitted effect of over 40% in size. In short, it runs like this: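 Cytotoxicity counter screen multiplexed with the CRE-bla antagonist read: HEK293T cells in DMEM with dialyzed FBS and 25 mM HEPES were treated 3 hrs under 0.25 uM final NKH477, then viability measured by CellTiter-Glo luminescence.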

A short description of test [2]: cAMP Responsive Elements (CRE) small molecule agonists, cell-based qHTS assay: qHTS cell viability counter screen (AID 2060914).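 Further: viability read after 3 h of compound exposure; nearly all actives have a fitted effect of over 50% in size.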 Put shortly:
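CRE-bla HEK293T cells in 10% dialyzed FBS medium were exposed to compounds for 3 h at 37C after 18 h plating. CellTiter-Glo was then added in the same wells, and luminescence was read after 30 min at room temperature.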
Potency means the concentration at half of the fitted maximal effect.

Consider `BrCC(Br)C1CCC(Br)C(Br)C1` (centres undefined), for which the Potency entry in test [1] is “inactive”.

Regarding `NC(=O)C(Cl)Cl`, the Potency entry in test [1] is “inactive”.

`CCn1cc[n+](C)c1C`: the Potency result in test [1] was “inactive”.

Regarding `CCOC(=O)c1ncn2c1CN(C)C(=O)c1c(I)cccc1-2`, the Potency result in test [1] was “inactive”.

In the case of `CCOc1ccc(C(C)(C)COCc2cccc(Oc3ccccc3)c2)cc1`, the Potency result in test [1] is “inactive”.

Turning to `C=C(C)C(=O)OCC(CC)CCCC` (centres undefined), the Potency result in test [1] and in test [2] was “inactive” in each case.

With `ClC=C(Cl)Cl`, the Potency entry in test [1] was “inactive”.

Turning to `ClC(Cl)=C(c1ccc(Cl)cc1)c1ccc(Cl)cc1`, the Potency result in test [1] is “inactive”.

For the compound `CC(C)(COCC1CO1)COCC1CO1` (centres undefined), the Potency result in test [1] and in test [2] was “inactive” throughout.

With `NC(=O)O`, the Potency entry in test [1] is “inactive”.

In the case of `CCCC[n+]1ccccc1C`, the Potency result in test [1] and in test [2] was “inactive” throughout.

Regarding `CCS(=O)(=O)C(C)(C)S(=O)(=O)CC`, the Potency entry in test [1] is “inactive”.

Regarding `O=C(Nc1ccc(F)cc1F)c1cccnc1Oc1cccc(C(F)(F)F)c1`, the Potency result in test [1] was “inactive”.

Consider `O=C(O)c1ccc(=O)[nH]c1`, for which the Potency entry in test [1] and in test [2] was “inactive” in each case.

With `Clc1ccccc1Cl`, in test [1], the Potency entry was “inactive”.

For `COP(=S)(OC)Oc1ccc([N+](=O)[O-])cc1Cl`, in test [1], the Potency result is “inactive”.

On to `C1=Cc2cccc3cccc1c23`, for which the Potency result in test [1] was “inactive”.

As to `Oc1cc(Cl)c(Cl)cc1Cl`, the Potency result in test [1] was “inactive”.

As for `CC(=O)C(Cl)C(=O)N(C)C` (centres undefined), the Potency entry in test [1] and in test [2] was “inactive” in each case.

In the case of `CC(Cc1ccc(C(C)(C)C)cc1)CN1C[C@@H](C)O[C@@H](C)C1` (some centres undefined), the Potency entry in test [1] is “inactive”.

For the compound `O=C(O)c1ccccc1C(=O)Nc1cccc2ccccc12`, the Potency entry in test [1] was “inactive”.

With `O=C(O)Cc1ccccc1`, the Potency result in test [1] is “inactive”.

`ClCCOCOCCCl`: the Potency result in test [1] is “inactive”.

For the compound `O=C(O)COc1ccccc1`, the Potency result in test [1] and in test [2] was “inactive” throughout.

For `CCC(C)C(C)(COC(N)=O)COC(N)=O` (centres undefined), the Potency entry in test [1] and in test [2] was “inactive” in each case.

Take `CC(C)[C@@H](Nc1ccc(C(F)(F)F)cc1Cl)C(=O)OC(C#N)c1cccc(Oc2ccccc2)c1` (some centres undefined): in test [1], the Potency entry was “inactive”.

For `CCC[N+]1(C)CCCC1`, in test [1], the Potency entry was “inactive”.

Turning to `O=[N+]([O-])c1cc([N+](=O)[O-])c2ccccc2c1`, in test [1], the Potency result is “inactive”.

As to `O=[N+]([O-])c1c2ccccc2cc2ccccc12`, the Potency result in test [1] was “inactive”.

Consider `CCN(CC)C(=O)[C@@H]1C=C2c3cccc4[nH]cc(c34)C[C@H]2N(C)C1`, for which the Potency result in test [1] was “inactive”.

As for `ClC1=C(Cl)C2(Cl)C3C(Cl)C(Cl)CC3C1(Cl)C2(Cl)Cl` (centres undefined), the Potency is 60.9 µM (active) in test [1] and 54.5 µM (active) in test [2].

As to `[Hg+2].[I-].[I-]`, in test [1], the Potency was 54.5 µM (active).

In the case of `NS(=O)(=O)C(F)(F)C(F)(F)C(F)(F)C(F)(F)C(F)(F)C(F)(F)C(F)(F)C(F)(F)F`, the Potency entry in test [1] was “inactive”.

Consider `Cc1ccc(N)c(N)c1`, for which the Potency result in test [1] is “inactive”.

In the case of `CCCCCCCCCCCCCCCCCC(=O)O`, in test [1], the Potency entry was “inactive”.

As to `O=[N+]([O-])c1ccc(Cl)c([N+](=O)[O-])c1`, in test [1], the Potency was 27.7 µM (active) and 57 µM (active).

Consider `CC(C)(C1CCC(O)CC1)C1CCC(O)CC1` (centres undefined), for which, in test [1], the Potency entry was “inactive”.

`Oc1cccc(Cl)c1Cl`: in test [1], the Potency entry is “inactive”.

Consider `CC(C)(C)CC(C)(C)c1ccc(O)cc1`, for which, in test [1], the Potency was 43.3 µM (active).

Regarding `O=C(N/N=C/c1ccc([N+](=O)[O-])o1)c1cc([N+](=O)[O-])cc([N+](=O)[O-])c1O`, the Potency entry in test [1] is “inactive”.

On to `CCC1(c2ccccc2)C(=O)NC(=O)NC1=O`, for which the Potency result in test [1] and in test [2] was “inactive” each time.

`CCOC(=O)CC(=O)CCl`: the Potency result in test [1] and in test [2] was “inactive” each time.

In the case of `O=C1Nc2ccc(Cl)cc2C(c2ccccc2)=NC1O` (centres undefined), the Potency result in test [1] and in test [2] was “inactive” throughout.

On to `Cl/C=C\C[N+]12CN3CN(CN(C3)C1)C2`, for which the Potency result in test [1] and in test [2] was “inactive” in each case.

Turning to `CCCBr`, the Potency entry in test [1] and in test [2] was “inactive” each time.

Regarding `COP(N)(=O)SC` (centres undefined), the Potency entry in test [1] and in test [2] was “inactive” throughout.

As for `CCCN1CCC[C@@H]2Cc3[nH]ncc3C[C@H]21`, the Potency result in test [1] and in test [2] was “inactive” in each case.

Turning to `CNC(=O)Oc1ccccc1C(C)C`, the Potency result in test [1] and in test [2] was “inactive” each time.

Take `C=CCc1ccc(OC)cc1`: the Potency result in test [1] and in test [2] was “inactive” each time.

Consider `OCCOCCO`, for which the Potency entry in test [1] and in test [2] was “inactive” throughout.

In the case of `N#Cc1c(Cl)cccc1Cl`, the Potency entry in test [1] and in test [2] was “inactive” in each case.

On to `[As]#[In]`, for which, in test [1], the Potency result was “inactive”. For the same compound, the Potency in test [2] was 2.17 µM (active).

In the case of `CNC(=O)Oc1cccc(C(C)C)c1`, the Potency result in test [1] and in test [2] was “inactive” in each case.

As for `Cc1ccc(C)c2ccccc12`, the Potency result in test [1] and in test [2] was “inactive” in each case.

For `C#CCN1C(=O)COc2cc(F)c(N3C(=O)C4=C(CCCC4)C3=O)cc21`, the Potency result in test [1] and in test [2] was “inactive” in each case.

For `CCOC(=O)CC(SP(=O)(OC)OC)C(=O)OCC` (centres undefined), the Potency entry in test [1] and in test [2] was “inactive” in each case.

As for `CNC(=O)O/N=C/C(C)(C)S(C)(=O)=O`, the Potency result in test [1] and in test [2] was “inactive” in each case.

In the case of `O=c1[nH]c2ccccc2c(=O)o1`, the Potency result in test [1] and in test [2] was “inactive” throughout.

For the compound `ClCCCCl`, the Potency entry in test [1] and in test [2] was “inactive” in each case.

For `Brc1c(Br)c(Br)c(Oc2c(Br)c(Br)c(Br)c(Br)c2Br)c(Br)c1Br`, the viability change, negative = cytotoxic in test [1] is -10% [at 18.9 µM]. In addition, the activity change, negative = cytotoxicity in test [2] was 4.51% [at 18.9 µM].

`ClC1=C(Cl)C2(Cl)C(CBr)CC1(Cl)C2(Cl)Cl` (centres undefined): the Potency entry in test [1] and in test [2] was “inactive” each time.

For the compound `C/C=C/CC#N`, the Potency entry in test [1] and in test [2] was “inactive” throughout.

For `CCC(=O)C(CC(C)N(C)C)(c1ccccc1)c1ccccc1` (centres undefined), the Potency entry in test [1] and in test [2] was “inactive” each time.

With `CCOC(=O)c1cncn1C(C)c1ccccc1` (centres undefined), the Potency entry in test [1] and in test [2] was “inactive” throughout.

Regarding `Cc1nc(N)nc(N)n1`, the Potency entry in test [1] and in test [2] was “inactive” in each case.

`CN(C)CCc1c[nH]c2cccc(OP(=O)(O)O)c12`: the Potency entry in test [1] and in test [2] was “inactive” each time.

As for `CC1=C2[C@H]3OC(=O)[C@@H](C)[C@@H]3CC[C@@]2(C)C=CC1=O`, the Potency entry in test [1] and in test [2] was “inactive” throughout.

On to `C#CCOC(=O)/C=C(C)/C=C/CC(C)CCCC(C)C` (centres undefined), for which the Potency result in test [1] and in test [2] was “inactive” in each case.
